NRP1-CendR mod – modulators of CendR peptide binding to NRP-1, primary screen, biochemical, fluorescence polarization, uHTS; Neuropilin-1 (Homo sapiens), O14786; FAM-RPARPAR peptide binding to NRP-1; inhibition, % at 25 µM; actives 0.85% (n = 360,000); AID 602438, 2012;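 active means inhibition or corrected inhibition above about 18%, plus a signal ratio from 0.5 to 1.5, limit read from the data, passing the limit was not always enough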
ARNT TACC3 PPI – disruptors of ARNT/TACC3 protein interaction, primary screen, biochemical, AlphaScreen, single concentration; actives 0.66% (n = 390,000); AlphaScreen His-ARNT PAS-B/GST-TACC3 binding, luminescence; TACC3 fragment carries E629A point mutation; inhibition, % at 9.99 µM;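 active means mean inhibition of replicates at least 50% and at least half of replicates each reaching 50%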
hiPSC survival – enhancers of single-cell hiPSC survival, primary screen, ATPlite luminescence. 100% = ROCK inhibitor wells, 0% = DMSO. survival enhancement, % at 20 µM. actives 0.044% (n = 360,000); in the data active means survival enhancement above about 18%;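 further: cells exposed to compounds for 16 hours before the ATP read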
ABCB6 inh 2 – ABCB6 transporter inhibitors, primary screen, K562-ABCB6 cells, flow cytometry, MLPCN library | K562-ABCB6 porphyrin accumulation, 1 h; stronger effect = lower value | AID 602162, 2011 | actives 0.19% (n = 360,000) | ATP-binding cassette sub-family B member 6 (Homo sapiens), Q9NP58 | fluorescence ratio to DMSO, % at 10 µM;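 active means fluorescence ratio to DMSO below 75%, the collection mean minus 3 SD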;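 further: signal is porphyrin accumulated inside mitochondria; lower ratio means ABCB6 inhibition with less porphyrin fluorescence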
INS-1E GSIS act – GLuc luminescence reporter in INS-1E cells, primary screen for activators of glucose-dependent secretion of insulin | INS-1E GLuc reporter insulin secretion, 2-3 h | activation, % at 16.6 µM | actives 0.61% (n = 370,000);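 active means lowest replicate activation of at least 40%, so every replicate reaches that level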
Hits are given with their value; – = inactive; ? = inconclusive; · = no result shown. A selection: hits, their analogues and other compounds. The true share with any hit is near 1.8%.

SMILES | NRP1-CendR mod | ARNT TACC3 PPI | hiPSC survival | ABCB6 inh 2 | INS-1E GSIS act
C[C@@H]1CCCCO[C@H](CN(C)S(=O)(=O)c2ccc(F)cc2)[C@@H](C)CN([C@@H](C)CO)C(=O)c2cc(NC(=O)Nc3ccc(C(F)(F)F)cc3)ccc2O1 | · | – | · | · | –
Cc1cc(=O)[nH]c(N/N=C/c2ccc(Br)s2)n1 | – | 61 | – | – | ·
C[C@H]1CN([C@@H](C)CO)C(=O)c2cccc(NC(=O)Nc3ccccc3)c2O[C@H]1CN(C)Cc1ccc(-c2ccccc2)cc1 | · | – | · | · | –
CN1C(=S)SC(N(O)C(=O)Nc2cccc3ccccc23)C1(C)C (stereo not given) | 31 | – | – | – | ·
Cc1ccc(S(=O)(=O)/N=C(/NC(=S)Nc2ccccc2)c2ccccc2)cc1 | – | – | – | – | ·
CCNc1nc(CC)nc2c1oc1ccccc12 | – | – | – | – | 81
CCCCn1nc(C(=O)NC2CCCCC2)c2ccccc2c1=O | – | · | – | ? | ·
C[C@@H]1CN([C@H](C)CO)C(=O)c2cc(-c3ccccc3)cnc2O[C@@H]1CN(C)C(=O)Cc1ccccn1 | · | – | · | · | –
CCOC1OC2C(CO)OC(n3cnc4c(N)ncnc43)C2O1 (stereo not given) | – | – | – | – | ·
Cc1cc(=O)[nH]c(N/N=C/C2=C(N3CCOCC3)C(=C\c3ccc(Cl)cc3)/CC2)n1 | – | 24 | – | – | –
N#C/C(C(N)=O)=c1/ccc2c(c1)N1C3=C(CCCC3)CC3CCCCC31N=2 (stereo not given) | · | 65 | · | · | ·
C[C@@H]1CN([C@H](C)CO)S(=O)(=O)c2ccc(-c3ccc(C#N)cc3)cc2O[C@H]1CN(C)C | · | – | · | · | 48
COc1ccc(CNC(N)=O)cc1OC | – | – | – | – | ·
Cc1ccccc1CN1[C@@H](CC(C)C)COc2cc(Br)ccc2S1(=O)=O | · | · | · | · | –
CCCNC(=O)N1CC2(C1)CN(C(=O)COC)[C@H](CO)c1c2c2ccc(OC)cc2n1C | · | · | · | · | –
COc1cc(OC)c2c3c(c(C4CCCCC4)nc2c1)CCC3 | – | – | – | – | 266
CC(C)c1[nH]nc2c1C(c1ccccc1)NC2=O (stereo not given) | · | · | · | · | 44
Cc1ccc2c(=O)cc(C(=O)NC3CCS(=O)(=O)C3)oc2c1C (stereo not given) | – | – | – | – | 42
O=C1Nc2ccccc2-n2nnnc2C1N1CCN(c2ccc(C(F)(F)F)cn2)CC1 (stereo not given) | – | · | · | · | –
O=C(Cc1cccnc1)N1CC2(C1)[C@H](c1ccccc1)[C@H](CO)N2C(=O)C1CCCCC1 | · | · | · | · | –
O=C(NCc1ccccn1)c1ccc(NS(=O)(=O)c2ccccc2)cc1 | 22.1 | – | – | – | –
CCNC(=O)[C@H]1[C@H](CO)[C@H]2Cn3c(ccc(-c4cccc(C(=O)N(C)C)c4)c3=O)[C@@H]1N2 | · | · | · | · | –
Cc1cc(C(=O)N/N=C/c2ccc(C)s2)n[nH]1 | 18 | · | – | – | –
COc1ccc(CN2CC3(CN(C(=O)C4CCC4)C3)c3c(n(C)c4cc(OC)ccc34)[C@@H]2CO)cc1 | · | · | · | · | –
c1ccc(C[C@H]2CNCCN2CCCCC2CCCCC2)cc1 | – | – | – | – | 57
SMILES | NRP1-CendR mod | ARNT TACC3 PPI | hiPSC survival | ABCB6 inh 2 | INS-1E GSIS act
Nc1nc(NCc2ccccc2Cl)n(-c2ccccc2)n1 | – | · | – | – | –
C=CCN(Cc1ccc(OC)c(OC)c1)C(=O)N1CCOCC1 | – | – | – | – | 53
COC(=O)c1nc2n(n1)C(c1ccc(OC)c(OC)c1OC)C1=C(CCCC1=O)N2 (stereo not given) | 18 | – | – | – | –
C[C@H](CO)N1C[C@H](C)[C@@H](CN(C)C(=O)Nc2ccc(F)cc2)Oc2c(NS(=O)(=O)c3cccs3)cccc2C1=O | · | – | · | · | –
NC(=O)COC(=O)c1c2c(nc3ccccc13)CCC2 | 20.0 | – | – | – | –
C[C@@H]1CN([C@H](C)CO)C(=O)c2cc(-c3cccnc3)cnc2O[C@@H]1CN(C)C(=O)Cc1cccnc1 | · | – | · | · | –
CCCCCCN1C[C@H](n2cc(COC(=O)c3ccccc3)nn2)[C@@H](O)C[C@@H]1c1ccc(C)cc1 | – | · | – | – | 163
Nn1c(C2CCCCC2)nc2ccccc2c1=O | – | – | – | – | 50
